Our source for the composite z-score and z-score values is PubChem BioAssay.

The source made the active and inactive calls. Unless noted, the rule behind the calls is not given here.

The test system of experiment [1] is XIP peptide (Xip251-270) binding. Description: XIP fragment 251-270 binding compounds – biochemical, small-molecule microarray, fluorescence 635/667 nm, 0.1 µg/mL protein, primary screen (AID 1182). The conditions noted are these: fluorescent protein binding, 635 nm, higher = more signal, called active from +8 up or from −8 down.
Experiment [2] deals with XIP peptide (Xip251-270). The experiment in a line: compounds binding XIP fragment 251-270 – biochemical, small-molecule microarray, fluorescence 635/667 nm, 0.5 µg/mL protein, primary screen (AID 1183). The conditions noted are these: fluorescence 635 nm, higher = more signal.
Experiment [3] is described as follows: blood-stage malaria parasite viability loss – strain 3D7, DAPI fluorescence, 100 nL, primary screen (AID 1184).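 Note: parasites grown inside human red blood cells in medium with human serum.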 The conditions noted are these: P. falciparum 3D7 growth, 3 d, higher = more signal.
Experiment [4] has as its target Homeobox protein Hox-A13 (Mus musculus) (UniProt Q62424). Description: disruptors of Hoxa13 oligonucleotide interaction – biochemical, fluorescence polarization, labeled oligonucleotide, primary screen (AID 1185). The conditions noted are these: Hoxa13:DNA binding, 15 min, higher = more signal, called active from +8 up or from −8 down. A general note: Polarisation of emitted light reports the rotation of a fluorescent probe.

Experiment [5] can be described thus: blockers of DNA damage checkpoint Chk1 activation – imaging, HeLa, hydroxyurea, phospho-Chk1 antibody, percent positive cells, primary screen (AID 1186). The conditions noted are these: hydroxyurea-induced phospho-Chk1 immunofluorescence imaging, higher = more signal.
Experiment [6] in a line: blockers of DNA damage checkpoint Chk1 activation – imaging, HeLa, hydroxyurea, phospho-Chk1 nuclear intensity, primary screen (AID 1187). The conditions noted are these: hydroxyurea-induced phospho-Chk1 immunofluorescence imaging, higher = more signal.

Chain of Homeobox protein Hox-A13 (Mus musculus) (Q62424 whole entry, looked up): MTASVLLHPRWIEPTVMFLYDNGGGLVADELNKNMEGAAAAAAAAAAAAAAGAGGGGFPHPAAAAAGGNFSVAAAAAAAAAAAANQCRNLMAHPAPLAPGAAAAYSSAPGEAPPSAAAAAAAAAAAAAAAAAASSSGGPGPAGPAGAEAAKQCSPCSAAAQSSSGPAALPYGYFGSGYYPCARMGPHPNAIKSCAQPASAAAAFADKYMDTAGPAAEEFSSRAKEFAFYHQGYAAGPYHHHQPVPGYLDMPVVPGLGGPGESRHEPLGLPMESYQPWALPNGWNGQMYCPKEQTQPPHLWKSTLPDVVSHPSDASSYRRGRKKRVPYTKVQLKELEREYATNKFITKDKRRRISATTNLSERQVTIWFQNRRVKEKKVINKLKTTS

Turning to `O=C(CS)NCCCCCNC(=O)[C@H]1C[C@H]2C(=O)N[C@@H](Cc3ccccc3)C(=O)N2[C@H]1c1ccc(O)cc1`, the values for the composite z-score in experiment [1] and in experiment [2] were 0.818 (inactive) and -0.072, respectively. Moreover, the z-score in experiment [3] was -0.0713; in experiment [4], -2.65 (inactive); in experiment [5] it was -0.319 (inactive); in experiment [6], 0.637 (inactive).

Take `CC[C@H]1C2=C3C(CC[C@H]4C(OC)OC[C@](C)([C@@H]34)N(C(=O)OC(C)(C)C)C2)C(CO)C1CO` (some centres not stated): the composite z-score is 0.442 (inactive) in experiment [1] and 0.701 in experiment [2]. Further, the z-score was -0.62 in experiment [3], -4.74 (inactive) in experiment [4], -1.37 (inactive) in experiment [5] and -1.18 (inactive) in experiment [6].

Turning to `COC(=O)Cn1c(C(=O)N2CCCC2)cc2c1C[C@H]1CN(C(=O)c3ccccc3)[C@@](Cc3ccccc3)(C(=O)OC)[C@@H]21`, the composite z-score was 0.564 (inactive) in experiment [1] and 0.535 in experiment [2]. The z-score in experiment [3] is -0.252; in experiment [4], -4.99 (inactive); in experiment [5] it was -1.29 (inactive); in experiment [6] it was -0.687 (inactive).

In the case of `CC(=O)NCCCC[C@@H]1NC(=O)[C@@H]2C[C@H](C(=O)NCCCCCNC(=O)CS)[C@H](c3ccc(O)cc3)N2C1=O`, the composite z-score in experiment [1] was 0.214 (inactive); in experiment [2] it was 0.132. For the same compound, the z-score was -0.59 in experiment [3], -3.98 (inactive) in experiment [4], 1.12 (inactive) in experiment [5] and 0.99 (inactive) in experiment [6].

Consider `CCCNC(=O)[C@@H]1c2ccccc2C(=O)N(C2CCCCC2)[C@H]1c1ccc(CO)cc1`, for which the composite z-score in experiment [1] is 0.521 (inactive); in experiment [2] it was 0.749. In addition, the z-score in experiment [3] was -0.939; in experiment [4], -3.69 (inactive); in experiment [5] it was 0.108 (inactive); in experiment [6], -0.138 (inactive).

Turning to `CCCCCCc1nc(-c2cc(C)c(OC)c(C)c2)cc2c1[Si](C(C)C)(C(C)C)O[C@H]2c1ccccc1`, the composite z-score in experiment [1] is -0.408 (inactive); in experiment [2], -0.461. For the same compound, the z-score in experiment [3] is -0.753; in experiment [4] it was -1.91 (inactive); in experiment [5], 0.0883 (inactive); in experiment [6], -0.242 (inactive).

For the compound `COCCOC(=O)N1C(=O)[C@@]2(c3cc(C#CCNC(N)=O)ccc31)[C@H](C(=O)N1CCCCCCC1)[C@H]1C(=O)O[C@H](c3ccccc3)[C@H](c3ccccc3)N1[C@@H]2c1ccccc1OCCO`, the composite z-score in experiment [1] was 0.252 (inactive); in experiment [2], 0.276. The z-score is -1.87 in experiment [3], 3.73 (inactive) in experiment [4], -0.0292 (inactive) in experiment [5] and -0.349 (inactive) in experiment [6].

In the case of `COCCCNC(=O)[C@@]1(c2ccc([N+](=O)[O-])cc2)CC(=O)N(C2CCCCC2)[C@@H]1c1ccc(CO)cc1`, the results for the composite z-score in experiment [1] and in experiment [2] were 0.516 (inactive) and -0.0219, respectively. Further, the z-score in experiment [3] is -0.214; in experiment [4], -2.99 (inactive); in experiment [5], 0.029 (inactive); in experiment [6] it was -0.269 (inactive).

Turning to `C=C(C(=O)CC[C@H](OC(=O)c1ccccc1-c1ccccc1C(=O)O)c1ccc(CO)o1)C(C)C`, the composite z-score is 0.161 (inactive) in experiment [1] and 0.697 in experiment [2]. The z-score was -0.241 in experiment [3], -6.22 (inactive) in experiment [4], 0.38 (inactive) in experiment [5] and 0.239 (inactive) in experiment [6].

For the compound `COC(=O)C1=CC(c2ccc(CO)cc2)=CC(c2cccs2)N(Cc2cccc(OC(F)(F)F)c2)C=C1C(=O)OC` (configuration not stated), the composite z-score in experiment [1] is 2.19 (inactive); in experiment [2], 0.79. For the same compound, the z-score is -1.91 in experiment [3], -8.1 (active) in experiment [4], 0.311 (inactive) in experiment [5] and 0.206 (inactive) in experiment [6].

For the compound `COC(=O)[C@@]1(Cc2ccccc2N=[N+]=[N-])N=C(c2ccc(OCCCO)cc2)O[C@H]1c1ccccc1CN=[N+]=[N-]`, the composite z-score is 0.367 (inactive) in experiment [1] and 0.82 in experiment [2]. For the same compound, the z-score in experiment [3] was -2.29; in experiment [4], 1.05 (inactive); in experiment [5], -0.352 (inactive); in experiment [6], -0.735 (inactive).

On to `Cc1ccc(S[C@]2(C(=O)NC(C)C)CC(=O)N(C3Cc4ccccc4C3)[C@@H]2c2ccc(CO)cc2)cc1`, for which the composite z-score in experiment [1] was 0.137 (inactive); in experiment [2], 0.882. Also, the z-score in experiment [3] is -1.29; in experiment [4], -3.21 (inactive); in experiment [5], 0.0695 (inactive); in experiment [6], 0.0887 (inactive).

For the compound `CO[C@H]1O[C@H](CO)[C@@H](OC(=O)Nc2ccc(Oc3ccccc3)cc2)[C@H](OC(=O)Nc2ccccc2-c2ccccc2)[C@H]1OC(=O)Nc1ccccc1-c1ccccc1`, the composite z-score was 1.57 (inactive) in experiment [1] and 0.832 in experiment [2]. For the same compound, the z-score in experiment [3] was -2.09; in experiment [4] it was 0.193 (inactive); in experiment [5], -0.0605 (inactive); in experiment [6], 0.413 (inactive).

Turning to `COCCOC(=O)N1C(=O)[C@@]2(c3cc(C#CCNC(N)=O)ccc31)[C@H](c1ccccc1OCCO)N1[C@H](c3ccccc3)[C@H](c3ccccc3)OC(=O)[C@H]1[C@@H]2C(=O)NC[C@H](O)c1ccccc1`, the composite z-score is 0.88 (inactive) in experiment [1] and 0.8 in experiment [2]. Also, the z-score was -1.84 in experiment [3], -3.26 (inactive) in experiment [4], 0.0689 (inactive) in experiment [5] and -0.158 (inactive) in experiment [6].

Take `C=CCNC(=O)[C@H]1[C@@H]2C(=O)O[C@@H](c3ccccc3)[C@@H](c3ccccc3)N2[C@@H](c2ccccc2OCCO)[C@]12C(=O)N(C(=O)OCCOC)c1ccc(C#CCC(C(=O)OC)C(=O)OC)cc12`: the composite z-score was 1.09 (inactive) in experiment [1] and 0.818 in experiment [2]. In addition, the z-score in experiment [3] is -2.36; in experiment [4] it was 0.6 (inactive); in experiment [5], -0.263 (inactive); in experiment [6] it was -0.35 (inactive).

Consider `O=C1c2ccccc2[C@](Cc2ccccc2I)(C(=O)NCC(F)(F)F)[C@H](c2ccc(CO)cc2)N1Cc1ccccc1C(F)(F)F`, for which the composite z-score in experiment [1] is 0.57 (inactive); in experiment [2] it was 0.188. The z-score in experiment [3] is 0.121; in experiment [4] it was -2.47 (inactive); in experiment [5], -0.103 (inactive); in experiment [6], 0.14 (inactive).

Take `CCOC(=O)C[C@H]1[C@H](OC(=O)Cc2ccc3c(c2)OCO3)[C@@H](NC(=O)c2ccc3ccccc3c2)c2cc(OCCCO)ccc2N1C(=O)Cc1ccc(OC)cc1`: the composite z-score is 1.46 (inactive) in experiment [1] and 0.737 in experiment [2]. Moreover, the z-score in experiment [3] was -0.415; in experiment [4] it was -2.03 (inactive); in experiment [5], 0.407 (inactive); in experiment [6] it was 0.668 (inactive).
